Data on six molecules can be found in PubChem BioAssay (NCI).

Compounds without any hit were thinned out: in the full panel of roughly 83,000, 20% have a hit.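 Treatment: one concentration, 48 hours, 96-well format. Scoring: percent growth, with anything below 10 considered active.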 Values without a mark were called inactive. Calls of active or inactive are those of the source.

Test systems include NCI-H23 lung; NCI-H322M lung; HOP-62 NSCLC; NCI-H460 lung; HOP-92 NSCLC; NCI-H522 lung; A549/ATCC NSCLC; 786-0 renal; COLO 205 colon; DU-145 prostate; K-562 leukemia; MALME-3M melanoma; MDA-MB-231 breast; RXF 393 renal; SF-268 CNS; SF-295 CNS; SF-539 CNS; UACC-257 melanoma; M14 melanoma; NCI-H226 lung.
Common to all, as to test: NCI-60 one-dose screen, 48 h (100 = growth as untreated, 0 = no growth, -100 = all killed)
Common to all, as to conditions: 10 µM unless noted

Turning to `COc1cc(/C=C/C(=O)c2cccs2)ccc1OCc1ccc(Cl)nc1`, the growth with NCI-H23 lung is 77.5%; in the assay with NCI-H322M lung, 85.9%; in the assay on HOP-62 NSCLC, 102%; in the assay on NCI-H460 lung it was 83.6%; with HOP-92 NSCLC, 85.2%; with NCI-H522 lung, 86.1%. For the same molecule, the growth is 99% with A549/ATCC NSCLC; 75.3% in the assay with 786-0 renal; 98.1% in the assay on COLO 205 colon; 47.7% in the assay on DU-145 prostate; 41.3% in the assay with K-562 leukemia; 81.9% in the assay with MALME-3M melanoma. The growth in the assay with MDA-MB-231 breast is 82.8%; in the assay on RXF 393 renal, 94.9%; in the assay on SF-268 CNS it was 85.1%; in the assay with SF-295 CNS, 105%; with SF-539 CNS, 91%; in the assay on UACC-257 melanoma, 91.3%. Also, the growth with M14 melanoma was 82%.

For `C/C(=N/Nc1nc2ccccc2n1C)c1ccccn1`, the growth with NCI-H23 lung is 6.57% (active); in the assay with NCI-H322M lung, 14.7%; in the assay with HOP-62 NSCLC, -7.45% (active); in the assay with NCI-H460 lung it was -23.3% (active); in the assay with HOP-92 NSCLC, 15.9%; in the assay with NCI-H522 lung it was -4.8% (active). The growth with A549/ATCC NSCLC is 4.01% (active); with 786-0 renal, 9.02% (active); with COLO 205 colon it was -4.66% (active); in the assay with DU-145 prostate, 16.2%; with K-562 leukemia, 5.81% (active); in the assay with MALME-3M melanoma, 11.6%. Also, the growth was 28.8% in the assay with MDA-MB-231 breast; -12.5% (active) in the assay on RXF 393 renal; 10.7% with SF-268 CNS; 8.08% (active) with SF-295 CNS; 0.5% (active) in the assay on SF-539 CNS; -29.2% (active) in the assay with UACC-257 melanoma. Also, the growth in the assay on M14 melanoma was -4.55% (active).

As for `N#CC1(C#N)C2=C(CCCC2)NC(c2c(F)cccc2Cl)C1(C#N)C#N` (centres undefined), the growth is 82% in the assay on NCI-H23 lung; 91.1% in the assay with NCI-H322M lung; 72.1% in the assay with HOP-62 NSCLC; 95.1% in the assay on NCI-H460 lung; 42.9% with HOP-92 NSCLC; -14.1% (active) in the assay with NCI-H522 lung. Moreover, the growth is 92.6% with A549/ATCC NSCLC; 88.7% in the assay on 786-0 renal; 91.4% in the assay with COLO 205 colon; 89.7% in the assay on DU-145 prostate; 25.8% with K-562 leukemia; 74.7% with MALME-3M melanoma. The growth in the assay with MDA-MB-231 breast is 87.5%; in the assay on RXF 393 renal it was 78.2%; in the assay with SF-268 CNS, 89.9%; in the assay on SF-295 CNS, 81.3%; in the assay on SF-539 CNS it was 50.1%; with UACC-257 melanoma it was 75.2%. Besides, the growth in the assay on M14 melanoma was 49.5%.

On to `O=C(O)c1ccc(-n2cc(/C=N/Nc3ccc(Cl)cc3Cl)c(-c3ccccc3)n2)cc1`, for which the growth in the assay with NCI-H226 lung is 88.6%; in the assay with NCI-H322M lung, 103%; in the assay on HOP-62 NSCLC it was 92.2%; in the assay with NCI-H460 lung, 102%; with HOP-92 NSCLC, 106%; in the assay on NCI-H522 lung it was 78%. Also, the growth in the assay with A549/ATCC NSCLC was 97.1%; with 786-0 renal, 97.5%; with COLO 205 colon it was 96.7%; with DU-145 prostate, 93.6%; in the assay with K-562 leukemia it was 87.8%; in the assay with MALME-3M melanoma, 92.3%. For the same molecule, the growth with MDA-MB-231 breast was 81.7%; in the assay with RXF 393 renal, 97.9%; in the assay with SF-268 CNS, 81.8%; in the assay on SF-295 CNS, 74.7%; with SF-539 CNS, 82%; in the assay on UACC-257 melanoma, 116%. Moreover, the growth with M14 melanoma is 88.1%.

As for `CCOC(=O)c1sc(/N=C2\NC(=O)/C(=C/c3ccc(N4CCN(C)CC4)cc3)S2)nc1C`, the growth in the assay with NCI-H23 lung was 99.3%; with NCI-H322M lung it was 97.6%; in the assay with HOP-62 NSCLC, 105%; with NCI-H460 lung, 109%; in the assay on HOP-92 NSCLC, 108%; in the assay on NCI-H522 lung, 77.4%. For the same molecule, the growth in the assay with A549/ATCC NSCLC was 89.6%; in the assay on 786-0 renal, 87%; with COLO 205 colon, 109%; in the assay on DU-145 prostate it was 97.3%; in the assay on K-562 leukemia, 95.2%; in the assay on MALME-3M melanoma, 99.7%. The growth in the assay on MDA-MB-231 breast was 112%; with RXF 393 renal it was 112%; in the assay with SF-268 CNS it was 97.3%; in the assay on SF-295 CNS, 102%; with SF-539 CNS, 100%; in the assay with UACC-257 melanoma, 110%. In addition, the growth in the assay with M14 melanoma was 108%.

On to `COc1cc(-c2csc(NC(=O)Nc3cc(Cl)cc(Cl)c3)n2)cc(OC)c1OC`, for which the growth is 23.7% with NCI-H23 lung; -42.1% (active) in the assay with NCI-H322M lung; -64.8% (active) with HOP-62 NSCLC; -61.6% (active) with NCI-H460 lung; -14.3% (active) in the assay on HOP-92 NSCLC; 37.5% in the assay with NCI-H522 lung. Besides, the growth in the assay with A549/ATCC NSCLC is -45.9% (active); in the assay with 786-0 renal it was -29.2% (active); with COLO 205 colon, 5.56% (active); in the assay on DU-145 prostate, -15.6% (active); with K-562 leukemia, 32.4%; in the assay with MALME-3M melanoma, -31.5% (active). The growth with MDA-MB-231 breast is -14.5% (active); with RXF 393 renal, 15.6%; in the assay on SF-268 CNS it was 27.7%; with SF-295 CNS, -46.1% (active); in the assay with SF-539 CNS it was 46.4%; in the assay with UACC-257 melanoma it was 56.7%. Further, in the assay on M14 melanoma, the growth is -6.33% (active).
